PubChem BioAssay
Activity calls are given as the source filed them.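 Rule for the calls, unless noted: active = visual image review flags a hit and inhibition of aggregation exceeds 20%; inconclusive = visual hit but inhibition at or below 20%; inactive = no hit on visual image review.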

Columns and labels:
[1] = inhibitors of TNFa-induced NFkB p65 translocation, primary screen, imaging, HUVEC, MLSMR starter and 10KST1 sets (AID 438;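 active = inhibition above 20% together with a positive visual image hit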;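 note: compound added about 3h40 before a 20 min TNFalpha stimulation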;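 for inhibition: signal is the nuclear over cytoplasmic p65 intensity ratio per well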); details: HUVEC TNFa-induced p65 nuclear translocation; cell count: measured here: nuclei count (cytotoxicity indicator), at 2.08 µM; inhibition: at 2 µM, stronger effect = higher value, 0% TNFa-plus-vehicle, 100% no-TNFa wells
[2] = reduction of polyQ htt aggregates in cells – imaging, exon1htt(103Q)mCFP cells, high-content imaging, primary screen (AID 483); details: exon1htt(103Q)mCFP cell line, aggregate imaging, at 2 µM; inhibition of aggregation: stronger effect = higher value; nuclei count: measured here: cell count, toxicity;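 note: compound exposure lasted 3 days before fixation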;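 for nuclei count: percent of the per-plate median nuclei count of sample wells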
[3] = endothelial E-selectin expression blockers – imaging, HUVEC, immunofluorescence, MLSMR starter and 10KST1 sets, primary screen (AID 487;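 active = visually confirmed hit in the image check and inhibition above 20%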;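 for inhibition: signal is fraction of cell area covered by stained E-selectin grains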;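 for nuclei count: 100% = median nuclei count of all wells on the same plate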); details: HUVEC TNFalpha-induced E-selectin immunofluorescence imaging, at 2 µM; inhibition: stronger effect = higher value; nuclei count: measured here: cell number, toxicity
[4] = target: Voltage-gated potassium channel subunit beta-2 (Rattus norvegicus) (UniProt P62483); experiment: inhibitors of rat Kvbeta2 reductase activity – biochemical, NADPH fluorescence, primary screen (AID 622;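 active = fluorescence slope higher than the sample average by over 3 SD, cut at about -0.22 in these data, passing the limit was not always enough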;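 note: slope of raw intensity against log time taken from 70 to 1610 s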); details: recombinant KvBeta, 4-cyanobenzaldehyde reduction, at 10 µM, stronger effect = higher value
Chain of Voltage-gated potassium channel subunit beta-2 (Rattus norvegicus) (P62483 whole entry, looked up): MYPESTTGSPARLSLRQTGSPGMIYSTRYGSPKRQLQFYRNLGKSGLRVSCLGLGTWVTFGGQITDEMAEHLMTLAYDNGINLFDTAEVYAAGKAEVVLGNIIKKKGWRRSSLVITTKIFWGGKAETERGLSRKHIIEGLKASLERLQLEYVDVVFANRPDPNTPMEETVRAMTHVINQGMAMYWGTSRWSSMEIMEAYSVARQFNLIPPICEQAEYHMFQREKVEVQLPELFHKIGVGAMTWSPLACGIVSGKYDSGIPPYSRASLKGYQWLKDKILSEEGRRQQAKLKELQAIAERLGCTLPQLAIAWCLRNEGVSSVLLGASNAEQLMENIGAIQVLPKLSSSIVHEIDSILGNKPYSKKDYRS

[5] = target: Voltage-gated potassium channel subunit beta-2 (Rattus norvegicus) (UniProt P62483); experiment: enhancers of rat Kvbeta2 NADPH turnover – biochemical, NADPH fluorescence, primary screen (AID 623;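 active = NADPH fluorescence slope more negative than the mean of all samples by about 3 SD, 99.7% confidence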;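 note: fluorescence intensity change per second fitted from 20 to 320 s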); details: Recombinant KvBeta, NADPH fluorescence decrease slope, 10 min; at 10 µM; stronger effect = lower value
[6] = target: Alpha-2C adrenergic receptor (Homo sapiens) (UniProt P18825); experiment: compounds altering alpha2C-coupled GIRK flux – cell-based, HEK293 alpha2C/GIRK1/2, thallium flux, primary screen (AID 624;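 active = fluorescence slope after compound addition differing from the mean of all screened samples at 99.7% confidence, in either direction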;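 note: slope of fluorescence ratio to pre-addition baseline per second over 15 to 24 s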); details: thallium flux BTC fluorescence, at 10 µM, actives lie on both sides
Chain of Alpha-2C adrenergic receptor (Homo sapiens) (P18825 whole entry, looked up): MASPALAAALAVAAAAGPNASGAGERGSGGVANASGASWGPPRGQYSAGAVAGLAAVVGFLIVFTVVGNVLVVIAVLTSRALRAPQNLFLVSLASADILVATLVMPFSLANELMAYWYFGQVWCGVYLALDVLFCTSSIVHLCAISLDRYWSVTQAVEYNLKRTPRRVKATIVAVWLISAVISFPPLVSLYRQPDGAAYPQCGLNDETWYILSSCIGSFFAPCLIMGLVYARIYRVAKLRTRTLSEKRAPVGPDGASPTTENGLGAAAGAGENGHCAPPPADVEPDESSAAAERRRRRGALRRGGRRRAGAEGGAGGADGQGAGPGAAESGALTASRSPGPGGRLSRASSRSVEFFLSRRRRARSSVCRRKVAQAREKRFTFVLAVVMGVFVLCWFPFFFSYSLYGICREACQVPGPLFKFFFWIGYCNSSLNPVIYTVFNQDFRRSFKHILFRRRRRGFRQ

[7] = blockers of RIG-like receptor reporter activation – cell-based, Sendai virus stimulus, luciferase, 10K MLSCN set, TLR/RLR signaling modifier project, primary screen (AID 602276;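 active = inhibition at or above 50% at 10 µM; inactive = inhibition below 50%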;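 note: firefly luciferase from ISG56 promoter only with Renilla not read in this screen; 0% = Sendai virus plus DMSO and 100% = medium plus DMSO without virus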); details: HEK293 RL24 IRF3 luciferase reporter, at 10 µM, stronger effect = higher value
[8] = TLR3 IRF3 reporter activation blockers – cell-based, poly I:C stimulus, luciferase, 10K MLSCN set, primary screen (AID 602277;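 active = inhibition of the reporter signal at or above 50%; inactive = inhibition below 50%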); details: HEK293-TLR3 RL24 IRF3 luciferase reporter, at 10 µM, stronger effect = higher value

COc1ccc(-c2cc3c(=O)n(CC(=O)NC4CCN(Cc5ccccc5)CC4)ncn3n2)cc1
cell count [1]: 296 | inhibition [1]: 2.8% (inactive) | inhibition of aggregation [2]: 0.5% (inactive) | nuclei count [2]: 91.9% | inhibition [3]: 2.5% (inactive) | nuclei count [3]: 90.8% | fluorescence slope [4]: -0.404 (inactive) | NADPH fluorescence slope [5]: -4.1e-05 (inactive) | slope [6]: 0.00479 (inactive) | inhibition [7]: -14.7% (inactive) | inhibition [8]: -13.3% (inactive)

COc1ccccc1-c1nnc(SCc2ccccn2)n1C
cell count [1]: 307 | inhibition [1]: 7.6% (inactive) | inhibition of aggregation [2]: -5.8% (inactive) | nuclei count [2]: 97.6% | inhibition [3]: -25.6% (inactive) | nuclei count [3]: 104% | fluorescence slope [4]: -0.581 (inactive) | NADPH fluorescence slope [5]: 0.000106 (inactive) | slope [6]: 0.0056 (inactive) | inhibition [7]: -14.7% (inactive) | inhibition [8]: -10.3% (inactive)

O=C(c1ccccc1Cl)N1CCc2ccccc2C1
cell count [1]: 645 | inhibition [1]: -4.9% (inactive) | inhibition of aggregation [2]: 17.3% (inactive) | nuclei count [2]: 97.3% | inhibition [3]: -68.8% (inactive) | nuclei count [3]: 112% | fluorescence slope [4]: -0.478 (inactive) | NADPH fluorescence slope [5]: -0.000194 (inactive) | slope [6]: 0.00482 (inactive) | inhibition [7]: -6.82% (inactive) | inhibition [8]: -17% (inactive)

O=C(NC1=NCCS1)c1nc(-c2ccccc2)n(-c2ccccc2)n1
cell count [1]: 495 | inhibition [1]: 4.7% (inactive) | inhibition of aggregation [2]: 1% (inactive) | nuclei count [2]: 109% | inhibition [3]: -60.7% (inactive) | nuclei count [3]: 113% | fluorescence slope [4]: -0.405 (inactive) | NADPH fluorescence slope [5]: -4.9e-05 (inactive) | slope [6]: 0.00535 (inactive) | inhibition [7]: 8.38% (inactive) | inhibition [8]: 11.1% (inactive)

O=C(OCC(=O)N1CCCCCC1)c1cccs1
cell count [1]: 295 | inhibition [1]: 7.1% (inactive) | inhibition of aggregation [2]: 3.3% (inactive) | nuclei count [2]: 103% | inhibition [3]: 4.3% (inactive) | nuclei count [3]: 107% | fluorescence slope [4]: -0.53 (inactive) | NADPH fluorescence slope [5]: -5.7e-05 (inactive) | slope [6]: 0.00485 (inactive) | inhibition [7]: -20.1% (inactive) | inhibition [8]: -75.3% (inactive)

COc1ccc2cc(CN(CCO)C(=O)c3ccccc3F)c(=O)[nH]c2c1
cell count [1]: 474 | inhibition [1]: 9.4% (inactive) | inhibition of aggregation [2]: -16% (inactive) | nuclei count [2]: 108% | inhibition [3]: -93% (inactive) | nuclei count [3]: 110% | fluorescence slope [4]: -0.496 (inactive) | NADPH fluorescence slope [5]: 5.3e-06 (inactive) | slope [6]: 0.00191 (inactive) | inhibition [7]: -11.1% (inactive) | inhibition [8]: -5.69% (inactive)

CCOc1ccccc1N(C(=O)Cn1nnnc1-c1ccc(C)o1)C(CC)C(=O)NC(C)(C)C (centres undefined)
cell count [1]: 663 | inhibition [1]: 1.6% (inactive) | inhibition of aggregation [2]: -4.4% (inactive) | nuclei count [2]: 111% | inhibition [3]: -61.8% (inactive) | nuclei count [3]: 89.5% | fluorescence slope [4]: -0.531 (inactive) | NADPH fluorescence slope [5]: -6.1e-06 (inactive) | slope [6]: 0.00561 (inactive) | inhibition [7]: -5.79% (inactive) | inhibition [8]: 11.2% (inactive)

CC(=O)OC(C(=O)NC1CCCCC1)c1ccncc1 (centres undefined)
cell count [1]: 614 | inhibition [1]: -8.1% (inactive) | inhibition of aggregation [2]: -3.6% (inactive) | nuclei count [2]: 105% | inhibition [3]: -147% (inactive) | nuclei count [3]: 107% | fluorescence slope [4]: -0.498 (inactive) | NADPH fluorescence slope [5]: -3e-05 (inactive) | slope [6]: 0.00464 (inactive) | inhibition [7]: 8.21% (inactive) | inhibition [8]: 13.3% (inactive)

CCOC(=O)N1CCN(CC(=O)Nc2cc(C)nn2-c2nc3ccccc3s2)CC1
cell count [1]: 859 | inhibition [1]: 9.9% (inactive) | inhibition of aggregation [2]: -38.2% (inactive) | nuclei count [2]: 101% | inhibition [3]: -132% (inactive) | nuclei count [3]: 122% | fluorescence slope [4]: -0.609 (inactive) | NADPH fluorescence slope [5]: 2.4e-05 (inactive) | slope [6]: 0.00559 (inactive) | inhibition [7]: 13.7% (inactive) | inhibition [8]: 27.3% (inactive)

CCOC(=O)CSc1ncnc2c1cnn2-c1ccc(C)cc1
cell count [1]: 296 | inhibition [1]: 2.4% (inactive) | inhibition of aggregation [2]: -24.2% (inactive) | nuclei count [2]: 108% | inhibition [3]: -3.4% (inactive) | nuclei count [3]: 129% | fluorescence slope [4]: -0.581 (inactive) | NADPH fluorescence slope [5]: -2e-05 (inactive) | slope [6]: 0.00447 (inactive) | inhibition [7]: 22.8% (inactive) | inhibition [8]: 21.8% (inactive)

N#Cc1c(-c2ccccc2)nc(N2CCCCCC2)[nH]c1=O
cell count [1]: 379 | inhibition [1]: -6.1% (inactive) | inhibition of aggregation [2]: 1.9% (inactive) | nuclei count [2]: 102% | inhibition [3]: -43.6% (inactive) | nuclei count [3]: 116% | fluorescence slope [4]: -0.41 (inactive) | NADPH fluorescence slope [5]: -1.5e-05 (inactive) | slope [6]: 0.0048 (inactive) | inhibition [7]: 6.52% (inactive) | inhibition [8]: 14.7% (inactive)

Cc1ccc(-n2c(Cn3cnc4ccccc43)nnc2SCC(=O)O)cc1
cell count [1]: 610 | inhibition [1]: -9.8% (inactive) | inhibition of aggregation [2]: -19.4% (inactive) | nuclei count [2]: 108% | inhibition [3]: -26.2% (inactive) | nuclei count [3]: 110% | fluorescence slope [4]: -0.437 (inactive) | NADPH fluorescence slope [5]: 1.2e-06 (inactive) | slope [6]: 0.00571 (inactive) | inhibition [7]: 15.2% (inactive) | inhibition [8]: 21.8% (inactive)

COc1cccc(C(=O)Nc2ncc3c(n2)CC(C)CC3=O)c1 (centres undefined)
cell count [1]: 390 | inhibition [1]: 2.5% (inactive) | inhibition of aggregation [2]: 3% (inactive) | nuclei count [2]: 95.8% | inhibition [3]: -0.5% (inactive) | nuclei count [3]: 88.1% | fluorescence slope [4]: -0.592 (inactive) | NADPH fluorescence slope [5]: -5.1e-05 (inactive) | slope [6]: 0.00534 (inactive) | inhibition [7]: -6.66% (inactive) | inhibition [8]: -7.05% (inactive)

CCCCOc1ccc(C(=O)N2CCC(C)CC2)cc1
cell count [1]: 323 | inhibition [1]: 7.9% (inactive) | inhibition of aggregation [2]: -8.4% (inactive) | nuclei count [2]: 99.9% | inhibition [3]: -13.8% (inactive) | nuclei count [3]: 87% | fluorescence slope [4]: -0.434 (inactive) | NADPH fluorescence slope [5]: -5.1e-05 (inactive) | slope [6]: 0.00442 (inactive) | inhibition [7]: -4.61% (inactive) | inhibition [8]: -21% (inactive)
